The results in this text go back to PubChem BioAssay AID652054 (National Center for Advancing Translational Sciences (NCATS), 2013).

Molecules are shown by their SMILES. Out of some 360,000 compounds screened, about 9,100 (2.5%) were called active. Roughly 4% stayed inconclusive and do not appear here. This excerpt belongs to a sample that is enriched for actives. A number with no mark means an inactive call. Rule as the data show it: active = max response below about -50%; inconclusive = no clear call, values can overlap the other calls; inactive = above that.
% is scaled to controls: 0 for no effect and ±100 for the full control effect.

D(3) dopamine receptor (Homo sapiens), sequence (P35462 whole entry, looked up): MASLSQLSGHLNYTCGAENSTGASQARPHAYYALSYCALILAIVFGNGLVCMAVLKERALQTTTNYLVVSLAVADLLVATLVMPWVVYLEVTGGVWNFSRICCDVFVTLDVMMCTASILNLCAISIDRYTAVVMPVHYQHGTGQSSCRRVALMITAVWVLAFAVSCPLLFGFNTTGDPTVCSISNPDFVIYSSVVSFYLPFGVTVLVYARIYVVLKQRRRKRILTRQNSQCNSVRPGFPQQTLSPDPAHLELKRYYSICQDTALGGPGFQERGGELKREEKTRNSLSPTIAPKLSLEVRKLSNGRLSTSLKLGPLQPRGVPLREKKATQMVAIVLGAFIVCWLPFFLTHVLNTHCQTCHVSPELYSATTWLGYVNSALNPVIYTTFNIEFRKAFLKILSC

This test addresses D(3) dopamine receptor (Homo sapiens) (UniProt P35462). Kind of test: qHTS of D3 Dopamine Receptor Antagonist: qHTS. The following applies: D3R cells, DiscoveRx beta-arrestin luminescence, antagonist mode; stronger effect = lower value. The procedure, abridged:
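Cells plated overnight at 1500 cells/well, then exposed to library compounds with dopamine controls for 90 minutes at 37 degrees C. DiscoveRx reagent added for 30–60 minutes at room temperature; luminescence read, quantitative HTS format.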
On the technique in general: Quantitative high-throughput screening tests each substance at several concentrations.
Take `COCc1cccc(-c2csc(C(O)c3ccc(F)cc3)n2)c1` (centres undefined): the max response, negative = inhibition is 0%.

Regarding `Cc1ccc(NC(=O)COC(=O)CN2CCSC2=O)cc1F`, the max response, negative = inhibition was 37.5%. As for `Cc1ccc(-c2cc(C(=O)NC3CCN(Cc4ccccc4)CC3)c3ccccc3n2)cc1`, the max response, negative = inhibition is -13.4%. With `Cn1cccc1/C=C1\SC(=S)N(NC(=O)c2ccc(Cl)cc2)C1=O`, the max response, negative = inhibition is -70.7% (active). Turning to `Cn1c(-c2ccc(F)cc2)cnc1SCC(=O)NCc1ccco1`, the max response, negative = inhibition was -51.9% (active). Next, `O=C(Nc1cccc(C(=O)O)c1)/C(=C\c1ccccc1)NC(=O)c1ccc(Br)o1`: -22%. The same measure for `COC(=O)[C@]12CCCCC=C1N(CCC1=CCCCC1)C(=O)[C@H](CC(=O)N1CCSCC1)C2`: -7.56%; for `Cn1c(=O)c2cc(NC(=O)NCCc3cccs3)ccc2n1Cc1cccc(C(F)(F)F)c1`: 18.7%. Turning to `COc1ccc(C(=O)OCC(=O)Nc2cc(C)on2)cc1F`, the max response, negative = inhibition is 9.93%. Consider `CC1(C(=O)NS(=O)(=O)c2cccs2)CCN1C(=O)Cc1ccc(-c2ccccc2)cc1` (centres undefined), for which the max response, negative = inhibition is 15.7%. For `CN(C)CCOC(=O)C(c1ccccc1)C1(O)CCCC1` (centres undefined), the max response, negative = inhibition is -12.5%. Next, `C[C@H](CO)N1C[C@H](C)[C@@H](CN(C)S(=O)(=O)c2ccc(F)cc2)OCc2cnnn2CCCC1=O`: -22.3%.

With `COc1cc(NC(=O)COc2ccccc2Cl)ccc1NC(=O)C(C)C`, the max response, negative = inhibition is -74% (active). As to `Cc1ccc(-c2nc3c(C)cc(Br)cn3c2Cc2ccccc2)cc1`, the max response, negative = inhibition is -0.352%.

For `O=C(c1ccccc1)N1CCN(c2cc(-c3ccccc3)nc3cc(-c4cccc(Cl)c4)nn23)CC1`, the max response, negative = inhibition is 14.3%.

With `COc1cc2[nH]c(=O)n(Cc3ccc(C(=O)NC4CCN(Cc5ccccc5)CC4)cc3)c(=O)c2cc1OC`, the max response, negative = inhibition was -79.7% (active).

As to `CC1CCc2sc(C(=O)NCC(c3ccco3)N3CCCCC3)cc2C1` (centres undefined), the max response, negative = inhibition is -82.1% (active). Turning to `CCCS(=O)(=O)NC(=O)C1(C)CCN(C(=O)c2sccc2C)C1` (centres undefined), the max response, negative = inhibition is 18.5%. The same measure for `O=C1c2cccc3cc(Br)cc(c23)C(=O)N1Nc1ccccc1`: -62.9% (active); for `O=C(CCN1CCCO1)N1CCCC(N2CCN(c3cccc(C(F)(F)F)c3)CC2)C1` (centres undefined): -5.11%; for `CCOC(=O)C1C(C)C(C(C)(C)C)N(S(=O)(=O)c2ccc(C)cc2)C1c1ccccc1` (centres undefined): 15.8%. As for `CCOC(=O)N1CCN(C(c2ccnc3ccccc23)c2nnnn2-c2c(C)cccc2C)CC1` (centres undefined), the max response, negative = inhibition was -7.2%. The same measure for `O=C(NNC(=O)c1ccccc1O)c1ccccc1O`: 5.67%; for `Cc1ccc(Cc2cnc(NC(=O)/C(C#N)=C/c3ccc(-c4cccc([N+](=O)[O-])c4)o3)s2)cc1`: -59.9% (active); for `CC(C)C1Cc2[nH][nH]c(=O)c2C(c2ccc(Cl)cc2)O1` (centres undefined): -0.765%. Next, `CCOC(=O)C1CCN(C(c2cc3cc(C)cc(C)c3[nH]c2=O)c2nnnn2C2CCCCC2)CC1` (centres undefined): 18.8%; `Cc1ccccc1NC(=O)Cc1nc(COC(=O)CNC(=O)c2ccc(Cl)cc2Cl)cs1`: -6.28%.

Consider `CN(Cc1cn(Cc2ccc(C(F)(F)F)cc2)nn1)C1CN(Cc2cn(Cc3ccc(C(F)(F)F)cc3)nn2)S(=O)(=O)C1` (centres undefined), for which the max response, negative = inhibition was 0%. The same measure for `CCn1cc(C(=O)NCCCN2CCCCCC2)c(=O)c2cc(S(=O)(=O)N3CCc4ccccc4C3)ccc21`: -2.35%.

Turning to `CC=CCn1c(SCCCc2ccccc2)nc2c1c(=O)[nH]c(=O)n2C`, the max response, negative = inhibition was 41.3%. Take `CCc1ccccc1OCC(=O)Nc1nnc(C2CC2)s1`: the max response, negative = inhibition is -9.37%.

On to `O=C(NC(c1ccc(-c2ccccc2)cc1)c1cnccn1)C1CCN(CCOc2ccc(Cl)cc2Cl)CC1` (centres undefined), for which the max response, negative = inhibition is -24.7%.

`c1cc(-c2nn[nH]n2)ccc1CN1CCCCC1`: the max response, negative = inhibition is -18.9%. The same measure for `COc1ccccc1-c1cc2nc(NCc3cccc(Cl)c3)ccn2n1`: 7.72%.

In the case of `CCCC(NS(=O)(=O)c1ccc(OC)cc1)C(=O)O` (centres undefined), the max response, negative = inhibition was -4.83%.

`Cc1ccccc1CN1C(=O)CSCC1(C)C(=O)Nc1c(C)cccc1C` (centres undefined): the max response, negative = inhibition is 4.29%.

Take `Cc1ccc2[nH]cc(CCNC(=O)C3CCCCC3)c2c1`: the max response, negative = inhibition was 11.6%. Next, `Cc1cccc(C)c1Cn1c(C)c(C(=O)NCc2cccc(Cl)c2)sc1=O`: -105% (active); `CCCC(=O)N1CCC1(C)C(=O)Nc1ccc(-n2cncn2)cc1` (centres undefined): -18.5%. The same measure for `COC(=O)c1cccc(NC(=O)CN2CCC(NC(=O)c3cc(OC)c(OC)c(OC)c3)CC2)c1`: 24%; for `COc1ccc(NC(=S)N2CCC(NC(=O)c3cccc(F)c3)CC2)cc1`: -3.67%.

As to `O=C(COC(=O)c1ccccc1)c1ccc2c(c1)OCCO2`, the max response, negative = inhibition is -5.24%. The same measure for `Cc1c(C(=O)Nc2ccccc2Cl)oc2ccc(S(=O)(=O)N3CCC4(CC3)OCCO4)cc12`: 22.3%; for `Cc1cccc(N2C(=O)N3[C@H](c4ccc(F)cc4)[C@@H]4C(=O)N(C5CCCCC5)C(=O)[C@@H]4[C@]3(Cc3ccccc3)C2=O)c1`: -58.6% (active).
